# Results filed as inconclusive are left out. Unmarked numbers belong to inactive results. Unless noted, calls follow the shape of the dose curve; as a rule, active = well fitted cell-killing curve with a large enough effect in the repeat runs; inconclusive = weak or mixed curves; inactive = no such curve, though single readings can be large or run the other way.
# Molecular target: Peroxisome proliferator-activated receptor delta (Homo sapiens) (UniProt Q03181)
# Test: qHTS assay to identify small molecule agonists of the peroxisome proliferator-activated receptor delta (PPARd) signaling pathway (AID 743212; calls by dose curve;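 also: HEK293H cells with PPARd UAS beta-lactamase reporter GeneBLAzer system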)
# Conditions: HEK293H PPARd-UAS-bla, beta-lactamase FRET ratio, 17 h; series mostly up to 62.6 µM; activation: at the top concentration
# Outline: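 HEK293H PPARd-bla cells; 5 h preincubation 37 C/5% CO2; compound (DMSO) 37 C; LiveBLAzer B/G FRET substrate 2 h RT; fluorescence intensity.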
# % is scaled to controls: 0 for no effect and ±100 for the full control effect.
# Peroxisome proliferator-activated receptor delta (Homo sapiens), sequence (Q03181 whole entry, looked up): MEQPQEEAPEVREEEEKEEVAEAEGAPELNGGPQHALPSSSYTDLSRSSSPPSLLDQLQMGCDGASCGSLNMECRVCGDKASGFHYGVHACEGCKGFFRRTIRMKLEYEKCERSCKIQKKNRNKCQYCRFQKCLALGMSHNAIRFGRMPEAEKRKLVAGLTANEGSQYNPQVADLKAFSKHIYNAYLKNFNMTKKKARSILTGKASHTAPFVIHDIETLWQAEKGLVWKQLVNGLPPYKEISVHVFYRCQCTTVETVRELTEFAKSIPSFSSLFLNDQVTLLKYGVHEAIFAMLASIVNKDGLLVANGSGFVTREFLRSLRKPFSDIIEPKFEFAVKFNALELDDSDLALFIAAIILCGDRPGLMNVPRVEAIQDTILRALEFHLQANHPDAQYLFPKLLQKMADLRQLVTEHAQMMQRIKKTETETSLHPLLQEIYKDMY
row,SMILES,activation
1,NS(=O)(=O)c1ccccc1OC(F)(F)F,-0.299%
2,C=COCCOCCOC=C,-3.97%
3,C[N+](C)(C)CC(O)CCl (stereo unspecified),-0.24% [at 81.1 µM]
4,CCCCCCCCCCCCC,-3.36%
5,CCCCC[Si](OCC)(OCC)OCC,-3.64%
6,O=S(=O)(O)CCO,-0.671% [at 81.1 µM]
7,CCCCCCCCCCCCCC(=O)OC,-0.586%
8,Nc1nc(=O)n([C@@H]2O[C@H](CO)[C@@H](O)[C@@H]2F)cc1I,-0.486%
9,C[C@H]1O[C@H](O[C@H]2[C@H](O)[C@@H](O)[C@@H](O[C@H]3[C@H](O)[C@@H](O)[C@H](O)O[C@@H]3CO)O[C@@H]2CO)[C@H](O)[C@@H](O)[C@@H]1N[C@H]1C=C(CO)[C@@H](O)[C@H](O)[C@H]1O,1.66%
10,CC(=O)Nc1ccc(C)cc1,2.46%
11,C=CC(C)(O)CC/C=C(\C)CC (stereo unspecified),-4.72%
12,O=C(O)c1c(Cl)ccc(Cl)c1Cl,-2.24%
13,CC(C)COC(=O)COc1ccc(Cl)cc1Cl,-6.55%
14,CNC(=O)C(c1ccccc1)c1ccccc1,7.17%
15,Cc1nc2ccccc2c(=O)o1,0.042% [at 81.1 µM]
16,C=C[C@@H](C)CCC=C(C)C,-1.39%
17,NC(=O)NC(=O)Cc1ccccc1,-1.81%
18,Nc1ccc(S(=O)(=O)NC(=O)c2ccccc2)cc1,-0.778%
19,CC(=O)OCCCc1ccccc1,-2.44%
20,NC(=O)NNC(N)=O,-3.14%
21,Cc1cc(O)c2c(c1)C(=O)c1cccc(O)c1C2=O,-4.35%
22,O=C(O)c1ccccc1C(=O)OCc1ccccc1,3.25%
23,CN(C)CCOCCN(C)CCO,0.839%
24,CC(C)(CO)[C@@H](O)C(=O)NCCCO,0.679%

# Tested on: not listed separately
# Test: qHTS assay to identify small molecule antagonists of the peroxisome proliferator-activated receptor delta (PPARd) signaling pathway - cell viability counter screen (AID 743213); also: nearly all actives have a fitted effect of over 50% in size
# Conditions: PPARd-bla HEK293H viability, CellTiter-Glo luminescence, 17 h; series mostly up to 62 µM; viability change, negative = cytotoxic: at the top concentration
# Outline: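 Cytotoxicity counter screen: CellTiter-Glo luminescence read 30 min after addition, in the same wells as the reporter assay. There, PPARd UAS-bla HEK293H cells (3000/well) were treated 17 h at 37 C with compound and 300 nM L165041.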
row,SMILES,"viability change, negative = cytotoxic"
1,NS(=O)(=O)c1ccccc1OC(F)(F)F,5.66%
2,C[C@@H]1C[C@H]2[C@@H]3C[C@H](F)C4=CC(=O)C=C[C@]4(C)[C@@]3(F)[C@@H](O)C[C@]2(C)[C@@]1(O)C(=O)CO,6.3%
3,CCOC(=O)CC#N,-12.8%
4,CC(=O)OCC(=O)[C@@]1(O)[C@H](OC(C)=O)C[C@H]2[C@@H]3CCC4=CC(=O)C=C[C@]4(C)[C@@]3(F)[C@@H](O)C[C@@]21C,4.28%
5,COCCOCCOCCOC,1.71%
6,C=COCCOCCOC=C,-2.57%
7,BrC/C=C/CBr,3.3% [at 28.9 µM]
8,C[N+](C)(C)CC(O)CCl (stereo unspecified),-1.41% [at 80.4 µM]
9,CCCCC[Si](OCC)(OCC)OCC,2.58%
10,C/C=C(\C)C(=O)OCC/C=C\CC,0.605%
11,CC1CCC(C(C)(C)S)C(=O)C1 (stereo unspecified),-19.5%
12,CC(=O)N1CCN(c2ccc(O)cc2)CC1,29.2%
13,O=S(=O)(O)CCO,-16% [at 80.4 µM]
14,FC(F)(F)c1ccc(Cl)cc1Cl,-21.7%
15,CCCCCCCCCCCCCC(=O)OC,-9.29%
16,CCCCOC(=O)C(=O)OCCCC,13%
17,Nc1nc(=O)n([C@@H]2O[C@H](CO)[C@@H](O)[C@@H]2F)cc1I,1.74%

row,SMILES,"viability change, negative = cytotoxic"
1,C[C@H]1O[C@H](O[C@H]2[C@H](O)[C@@H](O)[C@@H](O[C@H]3[C@H](O)[C@@H](O)[C@H](O)O[C@@H]3CO)O[C@@H]2CO)[C@H](O)[C@@H](O)[C@@H]1N[C@H]1C=C(CO)[C@@H](O)[C@H](O)[C@H]1O,5.06%
2,CC(=O)Nc1ccc(C)cc1,-4.32%
3,C=CC(C)(O)CC/C=C(\C)CC (stereo unspecified),17.9%
4,O=C(O)c1c(Cl)ccc(Cl)c1Cl,3.51%
5,CC(C)COC(=O)COc1ccc(Cl)cc1Cl,4.43%
6,Cc1nc2ccccc2c(=O)o1,13.2% [at 80.4 µM]
7,C=C[C@@H](C)CCC=C(C)C,11.5%
8,NC(=O)NC(=O)Cc1ccccc1,16.4%
9,Nc1ccc(S(=O)(=O)NC(=O)c2ccccc2)cc1,22.1%
10,CC(=O)OCCCc1ccccc1,-12.7%
11,CCCCCCCCCCCCOC(C)=O,6.81%
12,c1ccccc1,-2.1%
13,NC(=O)NNC(N)=O,0.183%
14,Cc1cc(O)c2c(c1)C(=O)c1cccc(O)c1C2=O,-2.71%
15,O=C(O)c1ccccc1C(=O)OCc1ccccc1,13.1%
16,CN(C)CCOCCN(C)CCO,-1.22%
17,CC(C)(CO)[C@@H](O)C(=O)NCCCO,-4.55%

# Molecular target: Peroxisome proliferator-activated receptor delta (Homo sapiens) (UniProt Q03181)
# Test: qHTS assay to identify small molecule antagonists of the peroxisome proliferator-activated receptor delta (PPARd) signaling pathway (AID 743215; active = well fitted inhibition curve with a large enough effect in the signal ratio in the repeat runs, not every such curve was filed as active; the % refers to the signal ratio;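 also: cells stimulated with agonist L165041 at 300 nM final during compound exposure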)
# Conditions: HEK293H PPARd-UAS-bla, beta-lactamase FRET ratio, antagonist, 17 h; series mostly up to 62 µM; ratio activity, negative = inhibition: at the top concentration
# Outline: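 With L165041 present at 300 nM final, compounds were incubated 17 h at 37 C on PPARd UAS-bla HEK293H cells. A FRET-based beta-lactamase substrate was then applied for 2 h at room temperature and fluorescence intensity recorded.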
row,SMILES,"ratio activity, negative = inhibition"
1,CCOC(=O)CC#N,-6.69%
2,CC(=O)OCC(=O)[C@@]1(O)[C@H](OC(C)=O)C[C@H]2[C@@H]3CCC4=CC(=O)C=C[C@]4(C)[C@@]3(F)[C@@H](O)C[C@@]21C,3.19%
3,C=COCCOCCOC=C,3.28%
4,BrC/C=C/CBr,-6.33% [at 28.9 µM]
5,CCCCC[Si](OCC)(OCC)OCC,1.9%
6,C/C=C(\C)C(=O)OCC/C=C\CC,12%
7,CNC(=O)NC,-2.14% [at 80.4 µM]
8,CC1CCC(C(C)(C)S)C(=O)C1 (stereo unspecified),-4.15%
9,O=S(=O)(O)CCO,-0.988% [at 80.4 µM]
10,CCCCCCCCCCCCCC(=O)OC,0.149%
11,CCCCOC(=O)C(=O)OCCCC,8.38%
12,Nc1nc(=O)n([C@@H]2O[C@H](CO)[C@@H](O)[C@@H]2F)cc1I,-8.19%
13,C[C@H]1O[C@H](O[C@H]2[C@H](O)[C@@H](O)[C@@H](O[C@H]3[C@H](O)[C@@H](O)[C@H](O)O[C@@H]3CO)O[C@@H]2CO)[C@H](O)[C@@H](O)[C@@H]1N[C@H]1C=C(CO)[C@@H](O)[C@H](O)[C@H]1O,6.14%
14,CC(=O)Nc1ccc(C)cc1,4.24%
15,C=CC(C)(O)CC/C=C(\C)CC (stereo unspecified),3.61%
16,O=C(O)c1c(Cl)ccc(Cl)c1Cl,1.03%
17,CC(C)COC(=O)COc1ccc(Cl)cc1Cl,-4.71%
18,Cc1nc2ccccc2c(=O)o1,1.45% [at 80.4 µM]
19,C=C[C@@H](C)CCC=C(C)C,12.9%
20,Nc1ccc(S(=O)(=O)NC(=O)c2ccccc2)cc1,-3.14%
21,CC(=O)OCCCc1ccccc1,-1.66%
22,CCCCCCCCCCCCOC(C)=O,3.98%
23,c1ccccc1,1.66%
24,NC(=O)NNC(N)=O,0.55%
25,Cc1cc(O)c2c(c1)C(=O)c1cccc(O)c1C2=O,2.39%
26,O=C(O)c1ccccc1C(=O)OCc1ccccc1,16.1%
27,CN(C)CCOCCN(C)CCO,-4.3%
28,CC(C)(CO)[C@@H](O)C(=O)NCCCO,0.437%

# From PubChem BioAssay (Tox21)
